Experimental data reported in PubChem BioAssay AID2108 (National Center for Advancing Translational Sciences (NCATS), 2009).
Records with an inconclusive call do not appear. Calls of active or inactive are those of the source. The call rests on the fitted dose curve; in most records, active means well fitted curve in the direction sought with a large enough effect; inconclusive means small, poorly fitted or top-dose-only effect, or effect the other way, or another doubt; inactive means no such curve, though single readings can be large or run the other way.

Biological target: Alpha-galactosidase A (Homo sapiens) (UniProt P06280)
Test: Confirmation of Inhibitors of Human alpha-Galactosidase Using Spleen Homogenate
Settings: alpha-galactosidase enzyme activity; series mostly up to 56.2 µM
Summary of the method: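 AC50 values come from Hill-equation fits of normalised 4-methylumbelliferone fluorescence (365/440 nm, read after NaOH/glycine stop). Enzyme source: spleen homogenate; substrate 1 mM final; pH 5.0 citrate buffer; 40 min at 37C; compound titration 0.5 nM–58 uM.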

Chain of Alpha-galactosidase A (Homo sapiens) (P06280 32-429 limits assumed): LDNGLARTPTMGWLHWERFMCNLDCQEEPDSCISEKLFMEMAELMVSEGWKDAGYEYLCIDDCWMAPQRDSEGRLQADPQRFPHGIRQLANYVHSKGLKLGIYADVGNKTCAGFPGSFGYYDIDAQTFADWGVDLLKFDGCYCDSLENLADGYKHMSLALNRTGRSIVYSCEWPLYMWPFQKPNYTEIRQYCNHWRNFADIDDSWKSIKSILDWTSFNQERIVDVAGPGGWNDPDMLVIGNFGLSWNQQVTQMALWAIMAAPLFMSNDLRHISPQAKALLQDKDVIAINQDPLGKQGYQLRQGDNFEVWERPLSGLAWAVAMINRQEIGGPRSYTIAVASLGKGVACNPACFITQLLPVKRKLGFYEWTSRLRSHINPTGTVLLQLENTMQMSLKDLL

outcome, inactive:
Cc1ccccc1Nc1c(-c2cccs2)nc2cccc(C)n12
O=C(NC1=NCCS1)C1Cc2ccccc2CN1C(=O)c1ccccc1 (stereo unspecified)
COc1ccc(/C=C/c2nnc(NC(C)=O)s2)cc1
OC[C@H]1NC[C@H](O)[C@@H](O)[C@H]1O
N#Cc1c(-c2ccc(F)cc2)cc(-c2cccnc2)nc1N
O=c1[nH]c(CN2CCN(c3ccccc3O)CC2)nc2ccccc12
c1ccc(-c2nc3nc4ccccc4nc3n2CC2CCCO2)cc1 (stereo unspecified)
CCN(CC)c1ccc(-c2nc3cnccn3c2NC2CCCC2)cc1
O=C(COc1ccc2ccccc2c1)N1CCN(C(=O)c2ccco2)CC1
O=C1c2ccccc2NC(c2cccnc2)N1c1ccccc1F (stereo unspecified)
O=S(=O)(c1cccc(Br)c1)N1CCOCC1
CCc1sc(-c2cc3cccc(OC)c3oc2=O)nc1-c1ccccc1
CCc1sc(-c2cc3ccc(O)cc3oc2=O)nc1-c1cc(C)ccc1C
CN(CCO)S(=O)(=O)c1ccc2c(c1)C(=NNC(N)=O)c1cc(S(=O)(=O)N(C)CCO)ccc1-2
C(=C\c1ccc2ccccc2n1)/c1ccc2c(c1)OCO2
O=S(=O)(c1cccc(Cl)c1)N1CCOCC1
Cc1noc(C)c1S(=O)(=O)N(CC(=O)N1CCc2ccccc21)c1ccc(C(C)C)cc1
Oc1ccccc1C1CC(c2cccs2)=NC(c2ccc(Cl)cc2)N1 (stereo unspecified)
Nc1ccc(S(=O)(=O)N2CCOCC2)cc1
O=c1oc2ccc3ccccc3c2cc1-c1nc(CCCBr)cs1
N=c1sccn1CC(=O)Nc1cc(S(=O)(=O)N2CCCC2)ccc1Cl
O=c1oc2ccc(Cl)cc2cc1-c1nc2c(s1)CCCC2
Cc1nnc(SCC(=O)Nc2nsc(-c3ccc(C(C)(C)C)cc3)n2)s1
O=S(=O)(c1ccccc1Cl)N1CCOCC1
CC(C)C[C@H](NC(=O)c1nc[nH]c1C(=O)NCC(=O)OCc1ccccc1)C(=O)OC(C)(C)C
O=C(NCC1CCOCC1)c1ccc2nc(Cc3cccc(Cl)c3)oc2c1
COc1ccc(/C=C/c2nnc(NC(=O)CSc3ccc(C)cc3)s2)cc1
CC1CC(C)CN(CC(=O)N2c3ccccc3CCc3ccccc32)C1 (stereo unspecified)
O=S(=O)(c1ccc2ccccc2c1)N1CCOCC1
Nc1cnc(Nc2ccc(Br)cc2)nc1N
C=CCN1CCc2c(cc(O)c(O)c2Cl)C(c2ccccc2)C1 (stereo unspecified)
O=C(CSc1nc(C2CC2)nc2ccccc12)Nc1cccc(O)c1
CCc1cc(-c2n[nH]c(C)c2-c2nc3ccccc3n2C)c(O)c(CN2CCN(C)CC2)c1O
O=C1CC(c2ccccc2)Cc2nc(NCc3ccco3)ncc21 (stereo unspecified)
CC(C)Cn1c(SCC(=O)N2CCN(S(=O)(=O)c3ccccc3)CC2)nc2ccccc21
O=C(CCc1cccc(S(=O)(=O)N2CCOCC2)c1)NN=C1c2ccccc2-c2ccccc21
